The campaign covered roughly 220,000 compounds. About 2,000 (0.91%) were called active. Roughly 2% stayed inconclusive and do not appear here. The list is a sample of the results. Potency and affinity values are given separately. A number with no mark means an inactive call. No stated cut-off is given here; in the data, inconclusive means inhibition above about 80% without an active follow-up result; inactive means below that; test concentration not stated here.
Experiment: M. tuberculosis H37Rv growth inhibitors, H37Rv strain (AID 1626);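 further: bacteria incubated seven days before Alamar blue readout; 0% = bacteria only wells and 100% = bacteria with antibiotic wells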
Conditions: hits give high values, concentration not given here
With `CCOC(=O)C(NC(=O)CC(C)C)(Nc1sc(C)c(CC)c1C#N)C(F)(F)F` (centres undefined) the inhibition was -1.9%. Compound `NCC(c1ccccc1)c1c[nH]c2ccccc12` (centres undefined) has an inhibition of -2.1%. Compound `OC(CNCc1cccc(Cl)c1)c1ccccc1` (centres undefined) has an inhibition of 6.44%. Compound `COc1ccc(C2=NCCn3cccc32)c(OC)c1` has an inhibition of 4.72%. Compound `Cc1ccc(-c2nc3ncccn3c2Nc2ccccc2C)o1` has an inhibition of 10.9%. For `Cc1ccccc1Nc1c(-c2cccnc2)nc2ccccn12`, the inhibition was 3.53%. Compound `Cc1ccn2c(Nc3ccc4c(c3)OCO4)c(-c3ccccn3)nc2c1` has an inhibition of 12.5%. For `Cc1ccn2c(NC3CCCC3)c(-c3ccncc3)nc2c1`, the inhibition was -0.8%. `Cc1ccc(Nc2c(-c3ccccc3)nc3cnccn23)cc1` showed an inhibition of 3.65%. `Cc1ccn2c(NC3CCCC3)c(-c3cccs3)nc2c1` gave an inhibition of -6.97%. Compound `Cc1ccn2c(Nc3ccccc3C)c(-c3ccncc3)nc2c1` has an inhibition of -1.59%. For `Cc1ccn2c(Nc3ccccc3C)c(-c3cccnc3)nc2c1`, the inhibition was 3.46%. `CCOc1ccccc1NC(=O)CN1C(=O)COc2ccc(Cl)cc21` showed an inhibition of -3.19%. With `Cc1cc(CNC(=O)Cn2nc(C)c([N+](=O)[O-])c2C)c2ccccc2n1` the inhibition was -7.05%. With `Oc1cccnc1CCc1ccccc1` the inhibition was -10.6%. For `CCOC(=O)c1sc(NC(=O)c2ccc(C)o2)nc1C`, the inhibition was 2.75%. In the case of `CCCn1nnc(NC(=O)c2cccnc2Cl)n1`, the inhibition is reported as 7.01%. Work on `Cc1cc(NC(=O)CSc2nc(C3CCCCC3)nc3ccccc23)no1` yielded an inhibition of 7.18%. Work on `Nc1c(-c2ccccc2)cnc2cc(-c3ccccc3)nn12` yielded an inhibition of 4.02%. For `Cc1ccc(-c2nc3cnccn3c2Nc2ccccc2)o1`, the inhibition was 9.96%. `Cc1ccn2c(NCc3ccccc3)c(-c3cccs3)nc2c1` showed an inhibition of 6.23%. For `CCOc1ccccc1NC(=O)NC1(C(=O)N2CCOCC2)CCCCC1`, the inhibition was -10.7%. For `O=C(CSc1nnc(-c2ccc(O)cc2)n1Cc1ccco1)c1cccs1`, the inhibition was 2.2%. In the case of `O=C(CSCc1ccco1)c1cccs1`, the inhibition is reported as -1.66%. `O=S(=O)(c1cccc2cccnc12)N1CCN(Cc2ccc3c(c2)OCO3)CC1` showed an inhibition of -5.89%. Compound `Cc1[nH]c2ccccc2c1/C=N/NC(=O)CNC(=O)COc1ccccc1` has an inhibition of 10%. For `COc1ccc(-c2noc(CN3CCCCC3c3nccn3C)n2)cc1` (centres undefined), the inhibition was 6.82%. In the case of `COc1ccc(OC)c(-c2nc(CN3CCCCC3c3cccnc3)c(C)o2)c1` (centres undefined), the inhibition is reported as -0.43%. With `CC(C)N(Cc1nccn1C)C(=O)CCc1nnc(CCCc2ccccc2)o1` the inhibition was -2.35%. For `c1ccc(N(c2ccccc2)c2nc(-n3ccnc3)nc(-n3ccnc3)n2)cc1`, the inhibition was -4.28%. For `Nc1nc(N2CCCCC2)nc(N(c2ccccc2)c2ccccc2)n1`, the inhibition was 1.26%. `c1ccc(-c2ccc(CN3CCN(c4ncccn4)CC3)cc2)cc1` gave an inhibition of -1.29%. For `c1ccc(-c2nc(NC3CC3)nc(-n3ccnc3)n2)cc1`, the inhibition was -0.68%. Compound `C=CCNc1nc(-c2ccccc2)nc(-n2ccnc2)n1` has an inhibition of 16.6%. Work on `CCCCNc1nc(N(C)c2ccccc2)nc(-n2ccnc2)n1` yielded an inhibition of 51.3%. With `c1ccc(-c2nc(-n3ccnc3)nc(-n3ccnc3)n2)cc1` the inhibition was 3.02%. For `COc1nc(N(c2ccccc2)c2ccccc2)nc(-n2ccnc2)n1`, the inhibition was 25.8%. Compound `Cc1nccc(-c2sc(-c3cccs3)nc2C)n1` has an inhibition of 2.12%. With `COc1ccc(N2C(=O)N(Cc3ccccc3F)c3ccccc3S2(=O)=O)cc1` the inhibition was 6.95%. `CCCCNC(=O)c1ccc(SCC(=O)N(CC)CC)c([N+](=O)[O-])c1` showed an inhibition of 0.05%. In the case of `Brc1ccc(Oc2ncc(CN3CCN(c4ccccc4)CC3)s2)cc1`, the inhibition is reported as 2.17%. For `O=C(Cn1nc(-c2nn(CC(=O)c3ccccc3)c3[n+]2CCCCC3)[n+]2c1CCCCC2)c1ccccc1`, the inhibition was 6.97%. `Cc1ccc(-c2cn(-c3ccc(OC(F)F)cc3)c3[n+]2CCCCC3)cc1` gave an inhibition of -4.29%. Compound `O=C(O)CCCC(=O)NNC(=O)c1cccc(Br)c1` has an inhibition of 0.6%. `CCOc1cc(CNCCc2ccc(S(N)(=O)=O)cc2)cc(Cl)c1OCc1ccccc1` showed an inhibition of 58.8%. In the case of `COc1cc(CNCc2ccccc2)cc(Cl)c1OC`, the inhibition is reported as 4.65%. `O=C(O)c1ccc(COc2ccccc2/C=C2\NC(=O)N(Cc3ccccc3F)C2=O)cc1` showed an inhibition of -2.79%. With `CN=C(Nc1ccccc1)SC1CC(=O)N(c2ccc(C(=O)OC)cc2)C1=O` (centres undefined) the inhibition was -2.27%. With `CN=C(Nc1ccccc1OC)SC1CC(=O)N(c2ccc(C(=O)OC)cc2)C1=O` (centres undefined) the inhibition was 7.4%. `COc1ccc(N=Cc2c(O)n(Cc3ccccc3)c(=S)[nH]c2=O)c(OC)c1` showed an inhibition of 6.73%. `O=C(CSc1nnc(-c2cccnc2)n1-c1ccccc1)NCc1ccc2c(c1)OCO2` gave an inhibition of 6.03%. With `CC(Oc1ccc(Cl)cc1Cl)c1ccn[nH]1` (centres undefined) the inhibition was 2.27%. In the case of `O=C(O)CCC(=O)NN1C(=O)c2ccccc2NC1c1ccco1` (centres undefined), the inhibition is reported as -6.39%. Work on `CC(=O)Nc1ccc2[nH]c3ccccc3c2c1` yielded an inhibition of 10.6%. `COc1ccc(NC(=O)c2cc3ccc4c5ccccc5[nH]c4c3cc2O)cc1` showed an inhibition of 2.53%. For `CC(OC(=O)c1ccccc1O)C(=O)Nc1cccc(Cl)c1` (centres undefined), the inhibition was 3.01%. In the case of `CCOc1ccc2nc(NC(=O)c3cccnc3)sc2c1`, the inhibition is reported as 3.09%. For `CCC(Sc1nc(C)cc(=O)[nH]1)C(=O)Nc1nnc(C)s1` (centres undefined), the inhibition was -7.53%. In the case of `CCOC(=O)Cc1nnc(NC(=O)C(CC)Sc2nc(C)cc(=O)[nH]2)s1` (centres undefined), the inhibition is reported as -0.83%. For `CCOc1ccc2nc(NC(=O)Nc3ccccc3)sc2c1`, the inhibition was 1.1%. Compound `CCOc1ccc2nc(NC(=O)c3ccoc3C)sc2c1` has an inhibition of 8.64%. Work on `CCOc1ccc2nc(NC(=O)C3=NNC(=O)CC3)sc2c1` yielded an inhibition of 46.3%. Work on `c1ccc(CNC2=NCCCCC2)cc1` yielded an inhibition of -3.52%. Compound `COCCN(CC(=O)NC1CCCCC1)C(=O)CSc1nc2ccccc2o1` has an inhibition of -4.79%.
